According to the supplement of paper PMC10849652:
About 8,800 targets were measured; listed, in parts, are those with a hit and a random draw of the rest. About 0.5% of all pairs of compound and target were hits.

Assays:
Assay in all cases: log2 fold change, soluble protein after heating vs DMSO (PISA); higher = thermal stabilisation; K562 lysate, 10 uM; active = over 0.2 and 3.5 SD of the protein, either way, in both replicates (recomputed)
erlotinib = compound: C#Cc1cccc(Nc2ncnc3cc(OCCOC)c(OCCOC)cc23)c1 [erlotinib]
Procedure, shortened: (§1)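 Quantification was by TMTpro 16plex LC-MS/MS with equalised channel sums, applied to the supernatant after 21,000xg for 90 min. Samples were crude K562 extract at 1 mg/mL protein in PBS pH 7.4 with 1 mM MgCl2, treated with 10 μM compound for 30 min, heated for 3 min across 48°C-58°C, pooled and brought to 0.5% NP-40 at 4°C. Values are log-two fold changes in thermal stability relative to solvent controls, from duplicates.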

[1] = compound: C/C(=N\NC(=O)C1=CC(=CC=C1)S(=O)(=O)N2CCOCC2)/C3=C(C=CC(=C3)Cl)O
Procedure, shortened: as §1

[2] = compound: C1=CC(=CC=C1C2=NC3=C(N2)C=C(C=C3)C(=O)N)OC4=CC=C(C=C4)Cl
Procedure, shortened: as §1

[3] = compound: C1=CC2=C(C=CC(=C2)/C=C\3/C(=O)NC(=NCC4=CC=CS4)S3)N=C1
Procedure, shortened: as §1

[4] = compound: C1=CC2=NC=CN=C2C=C1/C=C/3\C(=O)NC(=O)S3
Procedure, shortened: as §1

[5] = compound: C1=CC=C(C=C1)C2=NC(=C(N2)C3=CC=NC=C3)C4=CC(=C(C=C4)Cl)O
Procedure, shortened: as §1

[6] = compound: C1=CC=C2C(=C1)C3=NNC4=CC=CC(=C43)C2=O
Procedure, shortened: as §1

[7] = compound: C1CCN(C1)C(=O)NC2=CC=CC(=C2)NC3=NC=C(C(=N3)NCCC4=CN=CN4)Br
Procedure, shortened: as §1

[8] = compound: C1CN(CCC1(CC2=CC=C(C=C2)Cl)N)C3=NC=NC4=C3C=CN4
Procedure, shortened: as §1

IRAK-1-4 Inhibitor I = compound: C1COCCN1CCN2C3=CC=CC=C3N=C2NC(=O)C4=CC(=CC=C4)[N+](=O)[O-] [IRAK-1-4 Inhibitor I]
Procedure, shortened: as §1

Measured: log2 fold change

DENND4A isoform 2 (UniProt Q7Z401)
Chain of UniProt Q7Z401 (Q7Z401 whole entry, looked up): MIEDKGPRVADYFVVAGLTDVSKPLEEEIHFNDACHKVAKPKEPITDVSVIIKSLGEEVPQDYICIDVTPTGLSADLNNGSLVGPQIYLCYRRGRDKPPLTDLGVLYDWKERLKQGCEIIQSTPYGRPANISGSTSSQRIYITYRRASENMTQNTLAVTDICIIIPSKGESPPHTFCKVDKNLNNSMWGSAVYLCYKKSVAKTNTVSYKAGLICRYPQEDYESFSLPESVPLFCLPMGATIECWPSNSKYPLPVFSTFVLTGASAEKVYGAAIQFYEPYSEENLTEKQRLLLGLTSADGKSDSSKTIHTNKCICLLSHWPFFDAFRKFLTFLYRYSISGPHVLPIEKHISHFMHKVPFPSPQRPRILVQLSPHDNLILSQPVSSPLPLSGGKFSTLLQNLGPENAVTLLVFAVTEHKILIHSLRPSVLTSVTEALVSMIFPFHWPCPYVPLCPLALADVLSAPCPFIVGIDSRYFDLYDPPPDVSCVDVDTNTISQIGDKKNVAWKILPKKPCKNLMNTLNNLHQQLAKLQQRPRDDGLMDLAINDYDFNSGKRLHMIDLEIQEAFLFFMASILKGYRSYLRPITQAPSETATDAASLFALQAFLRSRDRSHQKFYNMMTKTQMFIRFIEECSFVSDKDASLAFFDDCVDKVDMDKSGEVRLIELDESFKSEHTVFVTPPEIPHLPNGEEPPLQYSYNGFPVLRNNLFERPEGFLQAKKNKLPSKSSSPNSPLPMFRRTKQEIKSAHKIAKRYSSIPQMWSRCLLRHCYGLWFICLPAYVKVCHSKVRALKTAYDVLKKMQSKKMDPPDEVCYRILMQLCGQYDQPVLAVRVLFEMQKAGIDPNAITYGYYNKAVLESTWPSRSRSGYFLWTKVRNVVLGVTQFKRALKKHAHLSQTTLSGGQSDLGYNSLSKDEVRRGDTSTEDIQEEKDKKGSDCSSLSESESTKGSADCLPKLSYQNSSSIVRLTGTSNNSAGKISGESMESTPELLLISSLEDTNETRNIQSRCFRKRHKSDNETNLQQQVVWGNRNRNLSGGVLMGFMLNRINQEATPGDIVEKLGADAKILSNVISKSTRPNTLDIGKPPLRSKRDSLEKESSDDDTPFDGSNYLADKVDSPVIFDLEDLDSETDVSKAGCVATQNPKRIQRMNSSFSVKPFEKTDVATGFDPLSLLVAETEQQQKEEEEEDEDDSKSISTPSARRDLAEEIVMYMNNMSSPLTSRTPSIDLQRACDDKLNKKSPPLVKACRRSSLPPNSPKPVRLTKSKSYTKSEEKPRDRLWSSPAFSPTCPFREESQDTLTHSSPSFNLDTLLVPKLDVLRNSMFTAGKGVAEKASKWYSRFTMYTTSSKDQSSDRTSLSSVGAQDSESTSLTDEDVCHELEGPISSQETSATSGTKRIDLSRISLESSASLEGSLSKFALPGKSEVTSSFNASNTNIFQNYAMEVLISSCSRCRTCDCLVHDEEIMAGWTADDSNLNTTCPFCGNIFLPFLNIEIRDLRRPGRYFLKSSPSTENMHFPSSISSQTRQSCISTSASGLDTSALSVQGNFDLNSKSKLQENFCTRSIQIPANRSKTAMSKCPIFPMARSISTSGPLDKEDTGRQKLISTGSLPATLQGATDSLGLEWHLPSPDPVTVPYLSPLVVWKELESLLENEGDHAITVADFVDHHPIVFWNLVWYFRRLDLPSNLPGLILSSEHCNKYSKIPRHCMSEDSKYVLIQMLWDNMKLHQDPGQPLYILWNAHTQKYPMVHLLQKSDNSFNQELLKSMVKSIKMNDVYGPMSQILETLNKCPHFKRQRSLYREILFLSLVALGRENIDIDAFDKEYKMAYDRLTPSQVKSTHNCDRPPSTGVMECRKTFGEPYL
inactive: erlotinib 0.023 | [1] -0.021 | [2] -0.015 | [3] 0.007 | [4] -0.045 | [5] 0.002 | [6] -0.041 | [7] 0.002 | [8] 0.012 | IRAK-1-4 Inhibitor I 0.017

CLUH, A0A494C0R8
inactive: erlotinib 0.077 | [1] -0.023 | [2] -0.041 | [3] 0.02 | [4] 0.225 | [5] 0 | [6] -0.114 | [7] 0.05 | [8] -0.063 | IRAK-1-4 Inhibitor I 0.008

CLUH (UniProt O75153)
Chain of UniProt O75153 (O75153 whole entry, looked up): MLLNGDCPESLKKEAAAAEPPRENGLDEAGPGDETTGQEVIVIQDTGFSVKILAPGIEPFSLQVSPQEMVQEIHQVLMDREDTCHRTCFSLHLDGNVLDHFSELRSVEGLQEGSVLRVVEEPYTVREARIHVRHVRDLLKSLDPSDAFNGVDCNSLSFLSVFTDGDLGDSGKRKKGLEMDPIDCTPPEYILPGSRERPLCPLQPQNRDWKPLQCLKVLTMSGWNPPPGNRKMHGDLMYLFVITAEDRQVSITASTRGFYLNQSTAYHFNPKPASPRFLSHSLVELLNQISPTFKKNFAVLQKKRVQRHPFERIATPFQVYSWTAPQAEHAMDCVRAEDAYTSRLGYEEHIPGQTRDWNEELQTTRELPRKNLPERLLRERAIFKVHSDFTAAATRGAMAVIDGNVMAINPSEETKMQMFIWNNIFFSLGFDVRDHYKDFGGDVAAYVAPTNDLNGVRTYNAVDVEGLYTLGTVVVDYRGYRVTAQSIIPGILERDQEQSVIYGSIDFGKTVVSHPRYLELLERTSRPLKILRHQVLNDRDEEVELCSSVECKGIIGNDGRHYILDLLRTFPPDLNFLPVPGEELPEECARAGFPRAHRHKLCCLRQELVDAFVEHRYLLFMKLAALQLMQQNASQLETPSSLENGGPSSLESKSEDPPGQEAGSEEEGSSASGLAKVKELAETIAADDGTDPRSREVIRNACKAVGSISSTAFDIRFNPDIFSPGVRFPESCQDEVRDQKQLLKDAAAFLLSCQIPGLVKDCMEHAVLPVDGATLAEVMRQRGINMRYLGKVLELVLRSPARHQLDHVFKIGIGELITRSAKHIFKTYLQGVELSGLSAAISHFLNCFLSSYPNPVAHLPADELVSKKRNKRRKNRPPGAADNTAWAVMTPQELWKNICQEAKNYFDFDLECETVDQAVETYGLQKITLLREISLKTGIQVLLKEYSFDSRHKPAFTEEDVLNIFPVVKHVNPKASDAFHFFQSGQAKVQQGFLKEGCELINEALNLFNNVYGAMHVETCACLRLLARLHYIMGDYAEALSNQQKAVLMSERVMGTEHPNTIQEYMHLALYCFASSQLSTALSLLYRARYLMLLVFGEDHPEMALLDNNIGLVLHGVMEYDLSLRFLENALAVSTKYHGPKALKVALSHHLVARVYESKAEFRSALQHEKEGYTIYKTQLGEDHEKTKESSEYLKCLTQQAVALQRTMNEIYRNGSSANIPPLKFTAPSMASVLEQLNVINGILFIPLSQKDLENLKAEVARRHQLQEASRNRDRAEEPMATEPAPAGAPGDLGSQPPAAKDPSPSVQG
inactive: erlotinib -0.011 | [1] 0.018 | [2] -0.006 | [3] 0.051 | [4] 0.21 | [5] -0.013 | [6] -0.014 | [7] -0.009 | [8] -0.005 | IRAK-1-4 Inhibitor I -0.007

CMTM3 (UniProt Q96MX0)
Chain of UniProt Q96MX0 (Q96MX0 whole entry, looked up): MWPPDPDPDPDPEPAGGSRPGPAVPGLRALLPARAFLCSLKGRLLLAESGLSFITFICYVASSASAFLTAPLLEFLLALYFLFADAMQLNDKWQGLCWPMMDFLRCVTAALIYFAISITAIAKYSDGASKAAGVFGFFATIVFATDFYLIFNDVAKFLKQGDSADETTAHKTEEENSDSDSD
inactive: erlotinib 0.002 | [1] -0.112 | [2] 0.053 | [3] -0.084 | [4] -0.009 | [5] -0.011 | [6] -0.019 | [7] -0.083 | [8] -0.089 | IRAK-1-4 Inhibitor I -0.012

CLPB isoform 2 (UniProt Q9H078)
inactive: erlotinib 0.023 | [1] -0.029 | [2] -0.028 | [3] 0.02 | [4] -0.047 | [5] -0.018 | [6] 0.006 | [7] 0.022 | [8] 0.055 | IRAK-1-4 Inhibitor I -0.002

DICER1 (UniProt Q9UPY3)
inactive: erlotinib 0.013 | [1] -0.088 | [2] -0.056 | [3] -0.023 | [4] -0.027 | [5] 0.03 | [6] -0.025 | [7] -0.064 | [8] -0.042 | IRAK-1-4 Inhibitor I -0.016

COL6A5 (UniProt A8TX70)
inactive: erlotinib 0.064 | [1] 0.161 | [2] 0.02 | [3] -0.062 | [4] -0.167 | [5] 0.027 | [6] 0.014 | [7] 0.014 | [8] -0.052 | IRAK-1-4 Inhibitor I 0.046

COX20 isoform 2 (UniProt Q5RI15)
Chain of UniProt Q5RI15 (Q5RI15 whole entry, looked up): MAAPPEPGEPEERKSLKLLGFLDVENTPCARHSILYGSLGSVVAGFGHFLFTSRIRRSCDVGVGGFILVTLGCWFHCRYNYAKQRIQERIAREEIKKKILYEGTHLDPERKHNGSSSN
inactive: erlotinib 0.022 | [1] 0.004 | [2] -0.018 | [3] -0.001 | [4] -0.129 | [5] 0.016 | [6] -0.036 | [7] -0.09 | [8] 0.034 | IRAK-1-4 Inhibitor I 0.048

DHFR (UniProt P00374)
inactive: erlotinib 0.031 | [1] 0.046 | [2] -0.023 | [3] -0.019 | [4] 0.045 | [5] 0.025 | [6] -0.01 | [7] 0.034 | [8] 0.019 | IRAK-1-4 Inhibitor I -0.055

CNTN4 (UniProt Q8IWV2)
inactive: erlotinib 0.053 | [1] 0.063 | [2] 0.138 | [3] -0.03 | [4] 0.053 | [5] 0.046 | [6] -0.203 | [7] -0.124 | [8] 0.138 | IRAK-1-4 Inhibitor I 0.119

DLD (UniProt P09622)
inactive: erlotinib 0.014 | [1] 0 | [2] 0.022 | [3] -0.01 | [4] 0.025 | [5] 0.004 | [6] 0.007 | [7] 0.008 | [8] 0.006 | IRAK-1-4 Inhibitor I 0.026

DCUN1D4 isoform 3 (UniProt Q92564)
inactive: erlotinib -0.025 | [1] -0.118 | [2] 0.068 | [3] -0.127 | [4] -0.063 | [5] -0.026 | [6] -0.053 | [7] -0.09 | [8] -0.113 | IRAK-1-4 Inhibitor I 0.005

CMBL (UniProt Q96DG6)
Chain of UniProt Q96DG6 (Q96DG6 whole entry, looked up): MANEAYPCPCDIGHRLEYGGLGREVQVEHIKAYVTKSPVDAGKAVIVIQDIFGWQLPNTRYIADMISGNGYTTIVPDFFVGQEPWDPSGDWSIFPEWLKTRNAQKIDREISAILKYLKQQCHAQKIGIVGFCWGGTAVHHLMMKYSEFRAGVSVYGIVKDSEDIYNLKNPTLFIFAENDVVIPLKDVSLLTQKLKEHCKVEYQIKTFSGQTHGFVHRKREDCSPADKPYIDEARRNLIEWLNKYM
inactive: erlotinib 0.026 | [1] 0.047 | [2] -0.03 | [3] -0.031 | [4] 0.01 | [5] -0.002 | [6] 0.045 | [7] 0.006 | [8] -0.002 | IRAK-1-4 Inhibitor I 0.025

CSNK1G3 (UniProt Q9Y6M4)
inactive: erlotinib -0.115 | [1] -0.018 | [2] 0.097 | [3] 0.149 | [4] 0.073 | [5] -0.043 | [6] 0.234 | [7] 0.018 | [8] 0.079 | IRAK-1-4 Inhibitor I 0.022

CSPP1 (UniProt Q1MSJ5)
Chain of UniProt Q1MSJ5 (Q1MSJ5 whole entry, looked up): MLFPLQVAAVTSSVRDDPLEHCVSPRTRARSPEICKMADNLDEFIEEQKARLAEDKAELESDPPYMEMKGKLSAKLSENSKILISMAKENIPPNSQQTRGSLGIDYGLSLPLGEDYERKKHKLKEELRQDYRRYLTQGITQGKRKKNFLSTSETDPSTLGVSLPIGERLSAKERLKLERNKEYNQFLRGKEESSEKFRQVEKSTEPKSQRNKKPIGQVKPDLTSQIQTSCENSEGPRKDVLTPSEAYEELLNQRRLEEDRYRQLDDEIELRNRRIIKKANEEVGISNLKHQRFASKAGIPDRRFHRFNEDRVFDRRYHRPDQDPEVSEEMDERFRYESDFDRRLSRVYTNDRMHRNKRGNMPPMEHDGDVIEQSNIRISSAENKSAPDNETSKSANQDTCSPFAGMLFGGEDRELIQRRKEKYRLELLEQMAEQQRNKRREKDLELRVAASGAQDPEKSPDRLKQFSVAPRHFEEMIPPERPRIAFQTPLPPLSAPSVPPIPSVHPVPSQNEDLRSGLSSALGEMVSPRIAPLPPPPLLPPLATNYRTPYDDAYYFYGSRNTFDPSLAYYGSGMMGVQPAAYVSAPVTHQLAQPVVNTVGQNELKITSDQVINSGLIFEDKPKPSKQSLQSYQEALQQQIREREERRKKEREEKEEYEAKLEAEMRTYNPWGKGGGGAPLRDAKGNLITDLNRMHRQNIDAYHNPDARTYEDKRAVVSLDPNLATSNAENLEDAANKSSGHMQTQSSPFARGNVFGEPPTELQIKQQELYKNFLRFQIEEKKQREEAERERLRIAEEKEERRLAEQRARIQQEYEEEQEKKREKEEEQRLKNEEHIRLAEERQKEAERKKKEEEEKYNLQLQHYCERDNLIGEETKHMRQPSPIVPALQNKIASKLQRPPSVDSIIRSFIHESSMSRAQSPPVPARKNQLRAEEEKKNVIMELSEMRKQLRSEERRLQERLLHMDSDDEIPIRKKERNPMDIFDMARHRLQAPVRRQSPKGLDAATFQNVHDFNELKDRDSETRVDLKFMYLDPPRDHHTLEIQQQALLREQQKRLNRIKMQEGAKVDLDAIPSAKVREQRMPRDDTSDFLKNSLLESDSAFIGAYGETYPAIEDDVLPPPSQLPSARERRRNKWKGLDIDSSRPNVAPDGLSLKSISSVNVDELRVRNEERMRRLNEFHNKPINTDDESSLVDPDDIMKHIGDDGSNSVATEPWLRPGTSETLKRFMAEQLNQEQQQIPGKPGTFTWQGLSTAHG
inactive: erlotinib -0.028 | [1] -0.094 | [2] 0.079 | [3] 0.017 | [4] -0.088 | [5] 0.021 | [6] -0.137 | [7] -0.02 | [8] 0.007 | IRAK-1-4 Inhibitor I -0.026
